# From the supplement of paper PMC10127200
# Where a name gives a salt, the structure may show the parent alone.
# Tests used:
# Assay in all cases: Euclidean distance of Cell Painting phenotypic profile (signed KS, 77 features) to DMSO centroid (dimensionless distance); 5 or 10 uM (library dependent); higher = stronger phenotypic change vs DMSO (phenoactivity)
# Settings in all cases: 48 h
# 786-O = tested on: 786-O
# In short: (§1)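 Phenoactivity is defined as the Euclidean distance from a compound profile to the median vehicle profile. Each profile comprised 77 Harmony features, scored as signed Kolmogorov-Smirnov statistics versus same-plate vehicle wells, then plate-position corrected, correlation-weighted and replicate-averaged at the top dose. Five cancer lines and one healthy fibroblast line were exposed to library compounds for 48 h at 10 or 5 uM (0.1% DMSO final).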
# A549 = tested on: A549
# In short: as §1
# DU145 = tested on: DU145
# In short: as §1
# FB = tested on: FB
# In short: as §1
# HEPG2 = tested on: HEPG2
# In short: as §1
# OVCAR4 = tested on: OVCAR4
# In short: as §1
SMILES,Euclidean distance (786-O),Euclidean distance (A549),Euclidean distance (DU145),Euclidean distance (FB),Euclidean distance (HEPG2),Euclidean distance (OVCAR4)
O=c1c(O)c(-c2ccc(O)c(O)c2)oc2cc(O)ccc12 [Fisetin],0.642,0.833,1.17,0.987,0.906,0.911
CC(=O)N[C@H]1[C@H]([C@H](O)[C@H](O)CO)OC(C(=O)O)=C[C@@H]1NC(=N)N [Zanamivir],1.74,1,0.755,0.983,0.8,1.21
CC[C@H]1[C@@H](O)[C@@H]2[C@H](CC[C@]3(C)[C@@H]([C@H](C)CCC(=O)O)CC[C@@H]23)[C@@]2(C)CC[C@@H](O)C[C@@H]12 [Obeticholic Acid],0.797,0.614,0.878,0.944,0.851,0.844
Oc1cccc(O)c1 [Resorcinol],1.3,1.19,0.938,1.24,1.33,1.05
C[C@@H](Oc1ccc2[nH]nc(/C=C/c3cnn(CCO)c3)c2c1)c1c(Cl)cncc1Cl,3.17,3.59,3.07,3.2,3.02,3.82
COc1ccc(CN(CCN(C)C)c2ncccn2)cc1 [Thonzylamine],1.16,1.66,1.32,1.44,0.672,1.89
N#Cc1ccc(C2CCCc3cncn32)cc1 (configuration not stated) [Fadrozole],1.22,0.722,0.93,1.38,0.631,0.866
CC1(C)O[C@@H]2C[C@H]3[C@@H]4CCC5=CC(=O)CC[C@]5(C)[C@@]4(F)[C@@H](O)C[C@]3(C)[C@]2(C(=O)CCl)O1 [Halcinonide],1.46,2.25,2.18,2,0.493,1.78
NCCCCCC(=O)O,0.84,1.89,2.26,1.67,,1.43
O=C(O)CCc1ccc(NCc2cccc(Oc3ccccc3)c2)cc1,1.31,1.43,1.69,1.47,1.25,1.53
Cc1ccc2c(=O)c3cccc(CC(=O)O)c3oc2c1C [DMXAA (Vadimezan)],2.33,0.921,1.14,1.4,,1.04
CCOC(=O)[C@H](CCc1ccccc1)N[C@H]1CCCN2CCC[C@@H](C(=O)O)N2C1=O [Cilazapril Monohydrate],1.14,1.31,0.828,1.03,,1.38
NS(=O)(=O)c1cc2c(cc1Cl)NCNS2(=O)=O [Hydrochlorothiazide],1.82,1.08,1.44,1.02,,0.927
CN(C)Cc1cccc(N=C(c2ccccc2)c2c(O)[nH]c3cc(C(=O)N(C)C)ccc23)c1,0.777,0.99,1.08,3.16,,1.3
N=c1ccn2c(n1)O[C@H]1[C@H](O)[C@@H](CO)O[C@H]12 [Cyclocytidine HCl],3.43,2.7,2.45,3.66,,4.57
CN1CCN(C(=O)c2cc3cc(Cl)ccc3[nH]2)CC1,1.14,0.827,0.611,0.998,0.507,1.17
O=c1c(-n2ccnn2)c[nH]n1-c1cc(N2CCOCC2)ncn1 [Molidustat (BAY 85-3934)],1.15,0.806,1.01,1.09,0.627,1.19
CCCCOc1c(C(=O)c2c(F)cc(C)cc2F)c[nH]c2nncc1-2,1.55,2.16,1.61,1.37,,2.1
CC(C)c1cnn2c(NCc3ccccc3)cc(NCCCCCCN)nc12,0.657,0.869,0.933,0.961,,1.08
NC(=O)Nc1cc(-c2cccc(F)c2)sc1C(=O)N[C@H]1CCCNC1,3.38,3.15,3.87,3.82,,4.24
C=CCc1cc(OC)c(O)c(C(=O)NCCO)c1 [Alibendol],2.26,0.655,0.743,0.938,,0.912
"c1ccc(C2CN3CCSC3=N2)cc1 (single isomer, unassigned; (-)) [(-)-Tetramisole]",1.24,1.23,0.518,0.965,,2.19
C[C@@]1(c2cc(-c3cncnc3)c(F)cc2F)CCSC(N)=N1,2.11,1.07,1.06,1.09,,0.965
Cc1nccn1CC1CCc2c(c3ccccc3n2C)C1=O (configuration not stated) [Ondansetron Hydrochloride Dihydrate],1.23,0.687,0.998,1.01,1.39,1.43
CC(C)C[C@@H](C(=O)N[C@H](C(=O)OC1CCCC1)c1ccccc1)[C@H](O)C(=O)NO [Tosedostat (CHR2797)],0.679,1.35,0.893,1.15,,1.27

SMILES,Euclidean distance (786-O),Euclidean distance (A549),Euclidean distance (DU145),Euclidean distance (FB),Euclidean distance (HEPG2),Euclidean distance (OVCAR4)
CCCNC(=O)Nc1ccc(Oc2ncnc3cc(OC)c(OC)cc23)cc1Cl,0.633,0.789,0.916,2.36,,1.05
NC(=O)c1ncn([C@@H]2O[C@H](CO)[C@@H](O)[C@H]2O)c1N [Acadesine],1,1.3,0.856,1.35,,0.909
CS(=O)(=O)c1cccc(CNc2nc(Nc3ccc4c(c3)CCC(=O)N4)ncc2C(F)(F)F)c1,3.16,2.6,3.07,3.24,,1.34
C#C[C@]1(O)CC[C@H]2[C@@H]3CCc4cc(OC5CCCC5)ccc4[C@H]3CC[C@@]21C [Quinestrol],1.6,1.26,1.69,1.48,0.902,1.67
CNC(=O)CN(CCN(CCN(CC(=O)[O-])CC(=O)NC)CC(=O)[O-])CC(=O)[O-].[Gd+3] [Gadodiamide],0.953,1.55,1.5,0.962,,1.1
Clc1ccc(C2(c3ccc(-c4cn[nH]c4)cc3)CCNCC2)cc1,2.95,3.29,3.8,4.67,,3.48
CCc1c(C(=O)NCCc2ccc(N3CCCCC3)cc2)[nH]c2ccc(Cl)cc12,1.69,1.48,1.01,1.21,,1.47
COCCOc1ccc2c(c1)ncn2-c1ccc2cccc(N3CCC(N)CC3)c2n1,2.57,3.24,3.51,3.61,,3.88
CC(C)[C@H](O)C(=O)N[C@@H](C)C(=O)N[C@@H]1C(=O)N(C)CCc2ccccc21,1.12,1.34,1.12,1.22,,1.03
O=S(=O)(NCCNC/C=C/c1ccc(Br)cc1)c1cccc2cnccc12,2.02,1.32,2.19,1.3,,1.89
COc1cc(NS(=O)(=O)c2ccc(N)cc2)nc(OC)n1 [Sulphadimethoxine],1.31,1.11,1.61,1.62,,1.44
C[C@@H]1C(=O)O[C@H]2C[C@@]34[C@H]5C[C@@H](C(C)(C)C)[C@]36[C@@H](OC(=O)[C@@H]6O)O[C@@]4(C(=O)O5)[C@]21O [Ginkgolide A],0.788,1.51,1.93,1.46,,1.21
Cc1nc(=O)c2cc(CN(C)c3ccc(C(=O)N[C@@H](CCC(=O)O)C(=O)O)s3)ccc2[nH]1 [Raltitrexed],1.96,2.87,0.703,0.633,2.39,2.76
CCN(CC)CCOC(=O)C(c1ccccc1)c1ccccc1 [Adiphenine HCl],1.67,0.625,0.633,1.43,,0.992
Cc1ccc(-n2nc(C(C)(C)C)cc2NC(=O)Nc2ccc(OCCN3CCOCC3)c3ccccc23)cc1 [BIRB 796 (Doramapimod)],1.54,0.959,1.2,1.38,,1.21
Nc1cccc(-c2cc3c(Oc4cccc(O)c4)ncnc3[nH]2)c1,1.73,3.48,1.62,2.71,,3.29
O=C(NOCC(O)CO)c1cc(Br)c(F)c(F)c1Nc1ccc(I)cc1F (configuration not stated),1.97,2.76,1.78,2.89,,1.17
CCCC1CC(C(=O)NC(C(C)Cl)C2OC(SC)C(O)C(O)C2O)N(C)C1 (configuration not stated) [Clindamycin alcoholate],1.37,0.413,1.04,0.986,1.01,1.02
COc1cc(Nc2nc3ccccc3nc2NS(=O)(=O)c2ccc(NC(=O)c3ccc(C)c(OC)c3)cc2)cc(OC)c1,0.677,1.26,1.17,0.743,,1.07
CN(C)Cc1cccc(N/C(=C2\C(=O)Nc3cc(C(N)=O)ccc32)c2ccccc2)c1,1.11,1.06,1.33,2.56,,1.22
C=CCn1c(=O)c2cnc(Nc3ccc(N4CCN(C)CC4)cc3)nc2n1-c1cccc(C(C)(C)O)n1,3.28,2.56,2.52,3.63,,3.95
CCCC1O[C@@H]2C[C@H]3[C@@H]4CCC5=CC(=O)C=C[C@]5(C)[C@H]4[C@@H](O)C[C@]3(C)[C@]2(C(=O)CO)O1 (some centres not stated) [Budesonide],3.14,1.89,2.06,3.49,2.09,2.47
CN1CCC[C@@H]1CCO[C@](C)(c1ccccc1)c1ccc(Cl)cc1 [Clemastine Fumarate],1.5,1.22,1.59,1.96,2.11,1.18
C[C@@H]1CN(c2c(F)c(N)c3c(=O)c(C(=O)O)cn(C4CC4)c3c2F)C[C@H](C)N1 [Sparfloxacin],0.878,1.28,,0.552,0.632,1.26
